From PubChem BioAssay
Most compounds without a hit are left out; they make up all but 4.1% or so of the library.
hcDAF-12 act: H. contortus DAF-12 nuclear receptor activators, primary screen, cell-based, luminescence, HEK293, lit1-tk-luc reporter; HEK293 hcDAF-12 lit1-tk-luc reporter; 0% DMSO, 100% Δ7-dafachronic acid; activation, % at 6.8 µM; 1.4% of 370,000 active; AID 652067, 2013;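 active = activation above the mean of all tested compounds plus 3 SD, cut at about 5.5% in these data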
ssDAF-12 act: S. stercoralis DAF-12 nuclear receptor activators, primary screen, cell-based, luminescence, HEK293, GRIP1 co-expression, lit1-tk-luc; 1% of 370,000 active; Nuclear hormone receptor DAF-12 (Strongyloides stercoralis); AID 652126, 2013; HEK293 ssDAF-12/GRIP1 lit1-tk-luc reporter; % of 3 µM dafachronic acid response; activation, % at 6.8 µM;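 active = activation above the mean over all tested compounds plus 3 SD, cut at about 0.9% in these data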
hgDAF-12 ag: H. glycines DAF-12 receptor agonists, primary screen, cell-based, luminescence, HEK293, GAL4 fusion, UAS-luciferase. AID 687014, 2013. 1.8% of 370,000 active. activation, % at 6.8 µM. Nuclear hormone receptor DAF-12 (Heterodera glycines), GAL4 fusion. HEK293 GAL4-hgDAF12 UAS-luciferase reporter, agonist luminescence; normalized to butyrate control;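 active = activation above a cutoff set at the mean of all screened compounds plus 3 SD, cut at about 10% in these data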
DAX1 inh-1: DAX1 (NR0B1) inhibitors, primary screen, cell-based, HEK293, Gal4-DAX1, luciferase luminescence. HEK293 Gal4-DAX1 luciferase reporter. inhibition, % at 6.75 µM. 0.99% of 340,000 active. AID 504766, 2011;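 active = inhibition above the mean over all tested compounds plus 3 SD, cut at about 4.2% in these data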;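 also: inhibition shows as a rise in luminescence from relieved DAX1 repression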
Target sequence (P51843 207-470 limits assumed): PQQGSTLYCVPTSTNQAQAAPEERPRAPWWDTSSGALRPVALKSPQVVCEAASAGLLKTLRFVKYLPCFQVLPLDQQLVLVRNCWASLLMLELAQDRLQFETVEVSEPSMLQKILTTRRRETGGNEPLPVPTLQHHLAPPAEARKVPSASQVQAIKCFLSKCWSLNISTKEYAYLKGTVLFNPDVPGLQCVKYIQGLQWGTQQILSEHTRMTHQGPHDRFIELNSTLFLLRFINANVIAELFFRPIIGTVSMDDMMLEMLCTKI
DAX1 inh-2: DAX1 (NR0B1) inhibitors on StAR promoter, primary screen, cell-based, luminescence, SF-1 (NR5A1), full-length DAX-1; HEK293T StAR-luciferase reporter, SF-1/DAX-1 repression relief; inhibition, % at 6.8 µM; 1.1% of 370,000 active;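 active = inhibition above the mean over all tested compounds plus 3 SD, cut at about 3.6% in these data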;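 also: higher inhibition means more luminescence from relief of DAX-1 repression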
hgDAF12 conf: H. glycines DAF-12 receptor agonists, confirmation, cell-based, luminescence, HEK293, GAL4-LBD fusion | HEK293 GAL4-hgDAF12 luciferase reporter, agonist mode; percent of butyrate response | activation, % at 6.8 µM | 80% of 3,300 active | AID 743050, 2013 | shares compounds with hgDAF-12 ag;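 active = mean activation over triplicate wells above the hit cutoff derived from the earlier primary screen, cut at about 11% in these data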
LXR ag 2: LXR agonists, Gal4 luciferase reporter, confirmation, counter-screen for hgDAF-12 agonist project, cell-based, luminescence, HEK293, H. glycines campaign; shares compounds with hgDAF-12 ag; 24 h; 3,300 tested, under 10 active; activation, % at 6.8 µM; AID 743051, 2013;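 active = mean activation of the triplicate above a set limit carried over from the primary screen, none filed active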
Each line names hits and unclear results; the compound was inactive in the other large screens (follow-up assays come after a bar, where shown).

Cc1ccc(Cn2cc(/C=N/Nc3ccc([N+](=O)[O-])cn3)c3ccccc32)cc1	none
COc1ccc2oc(-c3ccco3)cc(=O)c2c1	hgDAF-12 ag 18.7, DAX1 inh-2 4.5 | hgDAF12 conf 14.4 | LXR ag 2 inactive
CC(Sc1nnc(NCc2ccccc2)s1)C(=O)Nc1ccc2c(c1)C(=O)c1ccccc1C2=O (stereo not drawn)	hgDAF-12 ag 15.2 | hgDAF12 conf inactive | LXR ag 2 inactive
Cc1ccccc1NC(=O)OC1CC2CC1[C@H]1CCCCN1[C@H]2Cc1ccccc1 (stereo partly drawn)	none (no result: DAX1 inh-1)
c1csc(-c2nc(-c3ccc(-c4ccon4)s3)no2)c1	hgDAF-12 ag 17 | hgDAF12 conf 17 | LXR ag 2 inactive
O=C(NCc1cccs1)C1C2C=CC3(CN(Cc4ccccc4)C(=O)C13)O2 (stereo not drawn)	none (no result: DAX1 inh-1)
C/C(=N\NC(=O)c1csc(C)c1C)c1ccc(C)s1	hgDAF-12 ag 13 | hgDAF12 conf 11 | LXR ag 2 inactive
CC1CCc2c(C(=O)Nc3ccccn3)csc2C1 (stereo not drawn)	hgDAF-12 ag 17 | hgDAF12 conf 12 | LXR ag 2 inactive
O=C(CNC(=O)c1ccccc1)OC1CCCCC1	hgDAF-12 ag 16.1 | hgDAF12 conf 18.2 | LXR ag 2 inactive
CC1CN(c2nc3ccccc3nc2SCC(=O)N2CCN(S(=O)(=O)c3ccc(F)cc3)CC2)CC(C)O1 (stereo not drawn)	none (no result: DAX1 inh-1)
Cc1ccc(C(=O)Nc2nc(C)c(C(=O)Nc3ccc4c(c3)CCC4)s2)cc1	ssDAF-12 act 1.3, hgDAF-12 ag 16.9 | hgDAF12 conf 17.0 | LXR ag 2 inactive
Cc1ccccc1N1C(=O)C2C3C=CC(CC3)C2C1=O (stereo not drawn)	none
COCCC1CCCCN1C(=O)c1ccc2nc(Cc3ccccc3F)oc2c1 (stereo not drawn)	hcDAF-12 act 5.6, hgDAF-12 ag 14, DAX1 inh-2 3.9 | hgDAF12 conf 12 | LXR ag 2 inactive
COCCN=C1Sc2ccccc2[C@@H]2C[C@H]3[C@H](CON3C)CN12	none (no result: DAX1 inh-1)
O=C1C(Nc2ccccc2)=C/C(=N/S(=O)(=O)c2cccs2)c2ccccc21	none (no result: hcDAF-12 act, ssDAF-12 act, hgDAF-12 ag, DAX1 inh-2)
COc1cccc(CNC(=O)C[C@H]2CC[C@H]3[C@@H](COc4ccc(NC(=O)c5cccs5)cc4C(=O)N3C)O2)c1	none (no result: DAX1 inh-1)
COc1ccc(N=C2SCC(=O)N2c2ccc(OC)cc2)cc1	none
COc1ccc(-c2cc(=O)c3cc(O)ccc3o2)cc1	hgDAF-12 ag 24.3, DAX1 inh-1 5.2 | hgDAF12 conf 17.2 | LXR ag 2 inactive
COc1ccc2ccccc2c1C1NC(=O)c2ccccc2N1 (stereo not drawn)	hgDAF-12 ag 14 | hgDAF12 conf inactive | LXR ag 2 inactive
Fc1ccccc1CSc1nnc(-c2cccnc2)o1	hgDAF-12 ag 14, DAX1 inh-1 4.6 | hgDAF12 conf 11 | LXR ag 2 inactive
Cc1cnc(C(=O)Nc2ccc3c(c2)CCC3)cn1	hgDAF-12 ag 14.2, DAX1 inh-2 4.1 | hgDAF12 conf 16.8 | LXR ag 2 inactive
Cc1cc(C)c2sc(N)nc2c1	hgDAF-12 ag 13.9 | hgDAF12 conf inactive | LXR ag 2 inactive
CC(=O)Oc1ccccc1/C=C/c1ccc2ccccc2[n+]1C	hcDAF-12 act 6.0, ssDAF-12 act 1.9, hgDAF-12 ag 13 | hgDAF12 conf 11 | LXR ag 2 inactive
CCNC(=O)OC[C@H]1O[C@H](C#Cc2ccc(C(C)(C)C)cc2)C=C[C@H]1OC(C)=O	none (no result: DAX1 inh-1)
CCOC(=O)C(Cc1c[nH]c2ccccc12)NC(=O)c1ccccc1Br (stereo not drawn)	hgDAF-12 ag 13.6 | hgDAF12 conf inactive | LXR ag 2 inactive
COc1cccc(-n2cc(-c3ccc(F)cc3)[nH]c2=S)c1	hcDAF-12 act 5.6, hgDAF-12 ag 20 | hgDAF12 conf 12 | LXR ag 2 inactive
CCN(CC)C(=O)CC[C@H]1CC[C@]2(CCCN(Cc3ccccn3)C2)O1	none (no result: DAX1 inh-1)
C=CCn1c(SCC(=O)Nc2ccc(CCCC)cc2)nnc1-c1ccc(Cl)cc1	none (no result: DAX1 inh-1)
COc1ccc(C(O)c2nc(-c3cnc4ccccc4c3)cs2)cc1 (stereo not drawn)	none (no result: DAX1 inh-1)
Brc1ccc(-c2csc(N3CCOCC3)n2)cc1	hgDAF-12 ag 19, DAX1 inh-1 7.5, DAX1 inh-2 4.1 | hgDAF12 conf 11 | LXR ag 2 inactive
CC(=O)Oc1ccc(C(=O)[C@H]2[C@H]3C(=O)N(c4ccc5ccccc5c4)C(=O)[C@H]3[C@@H]3C=CC=NN32)cc1	hgDAF-12 ag 14 | hgDAF12 conf inactive | LXR ag 2 inactive
CN1C(=O)C[C@@](C#N)(C(=O)NCCc2ccccc2)[C@H]1c1ccccc1	none (no result: DAX1 inh-1)
Cc1ccc(NC(=S)N2CCC(O)CC2)c(C)c1	none
Fc1ccccc1CSc1nnc(-c2ccccc2)o1	hgDAF-12 ag 18 | hgDAF12 conf 14 | LXR ag 2 inactive
Cc1ccc(SCCN2CCC(C)CCC2=O)cc1 (stereo not drawn)	hgDAF-12 ag 14 | hgDAF12 conf 17 | LXR ag 2 inactive
COC(=O)C1=C(C)N(Cc2ccccc2C(F)(F)F)C(=NCc2ccc3c(c2)OCO3)NC1c1ccccc1C(F)(F)F (stereo not drawn)	none (no result: DAX1 inh-1)
COC(=O)[C@]1(C#N)CC(=O)N(c2ccccc2)[C@@H]1c1ccccc1	none (no result: DAX1 inh-1)
Cc1cc(C)nc(Nc2ccc(O)cc2)n1	none
O=C(NCCc1ccccc1)c1ccc(NC(=O)C2CC2)cc1	hgDAF-12 ag 14 | hgDAF12 conf inactive | LXR ag 2 inactive
COC(=O)Cc1nnn2c1[C@@H](C)[C@@H](c1ccccc1Br)O[C@@H](C)C2	none (no result: DAX1 inh-1)
CC(=O)c1sc(-c2ccc(Cl)cc2)nc1C	none
Cc1ccc2nc(-c3ccc(NC(=O)CSc4nnc(-c5cc(C)[nH]n5)n4N)cc3)sc2c1	hgDAF-12 ag 13.5, DAX1 inh-2 4.4 (no result: DAX1 inh-1) | hgDAF12 conf 11.5 | LXR ag 2 inactive
COc1ccc2nc(SCc3cccc(C)c3)nc(C)c2c1	hgDAF-12 ag 14.8 | hgDAF12 conf 14.1 | LXR ag 2 inactive
O=C(NCC(c1ccco1)N1CCOCC1)c1ccc([N+](=O)[O-])cc1 (stereo not drawn)	none
CCOC(=O)c1sc(NC(=O)c2ccccc2)cc1C	hgDAF-12 ag 16.9 | hgDAF12 conf 12.9 | LXR ag 2 inactive
Cc1ccc2nc(-c3ccc(NC(=O)CSc4nnc(-c5cc(-c6ccc(F)cc6)n[nH]5)n4N)cc3)sc2c1	hgDAF-12 ag 16.2 (no result: DAX1 inh-1) | hgDAF12 conf 14.8 | LXR ag 2 inactive
